This is an account of results in PubChem BioAssay (NCI).

Each structure is given as a SMILES string. The panel holds about 83,000 compounds, 20% with a hit somewhere; the sample as a whole holds those more often.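 For each line, cells grew in 96-well plates with the test compound present at a single concentration for 48 hours.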 Values without a mark were called inactive. Activity calls are given as the source filed them. The calls were made as follows: active = growth percent below 10; inactive = the rest.

Common to all, as to assay: NCI-60 one-dose screen, 48 h (100 = growth as untreated, 0 = no growth, -100 = all killed)
Experiment [1] has as its system DU-145 prostate. Conditions: 10 µM unless noted.
In experiment [2] the test system is MALME-3M melanoma. The note with it: 10 µM unless noted.
The test system of experiment [3] is RXF 393 renal. Conditions: 10 µM unless noted.
Experiment [4] deals with SF-295 CNS. Conditions: 10 µM unless noted.
Experiment [5] has as its system UACC-257 melanoma. The note with it: 10 µM unless noted.
In experiment [6] the test system is SNB-75 CNS. The note with it: 10 µM unless noted.
In experiment [7] the test system is SNB-19 CNS. Conditions: 10 µM unless noted.
In experiment [8] the test system is LOX IMVI melanoma. Conditions: 10 µM unless noted.
For experiment [9], the system named is SK-MEL-28 melanoma. The note with it: 10 µM unless noted.
For experiment [10], the system named is SK-MEL-2 melanoma. The note with it: 10 µM unless noted.
Experiment [11] has as its system SN12C renal. Conditions: 10 µM unless noted.
Experiment [12] has as its system MOLT-4 leukemia. Conditions: 10 µM.
Experiment [13] deals with OVCAR-8 ovarian. The note with it: 10 µM unless noted.
Experiment [14] has as its system OVCAR-4 ovarian. Conditions: 10 µM unless noted.
Experiment [15] deals with SK-OV-3 ovarian. The note with it: 10 µM unless noted.
For experiment [16], the system named is BT-549 breast. The note with it: 10 µM.
Experiment [17] concerns HCC-2998 colon. Conditions: 10 µM unless noted.
For experiment [18], the system named is HOP-62 NSCLC. The note with it: 10 µM unless noted.
Experiment [19] concerns A549/ATCC NSCLC. Conditions: 10 µM unless noted.
Experiment [20] deals with A498 renal. The note with it: 10 µM unless noted.

`NS(=O)(=O)c1nc[nH]c1[N+](=O)[O-]`: the growth in [1] is 111%; in experiment [2], 102%; in [3], 116%; in experiment [4], 108%; in experiment [5], 119%; in [6] it was 92.1%. Besides, the growth in experiment [7] is 105%; in experiment [8], 101%; in [9], 105%; in experiment [10], 111%; in experiment [11] it was 102%; in experiment [12], 102%. Moreover, the growth in experiment [13] was 105%; in [14] it was 105%; in experiment [15], 101%; in [16], 96.7%; in [17], 100%.
Turning to `N#CC1=C(N)Oc2cc3c(cc2C1c1cccs1)OCO3` (configuration not stated), the growth in [18] is 26.3%; in experiment [19], 36.8%; in experiment [1], 15.5%; in experiment [2] it was 40%; in experiment [3], -5.68% (active); in experiment [4], 4.03% (active). Moreover, the growth was 60.8% in experiment [5]; 43.2% in experiment [7]; 37.2% in experiment [8]; 21.2% in [10]; 52.7% in experiment [11]; 7.63% (active) in [20]. Also, the growth is 29.9% in [12]; 35.1% in experiment [13]; 52.8% in experiment [14]; 7.21% (active) in experiment [15]; 44.6% in experiment [16]; 39.5% in experiment [17].
`CC1=C(SCCC(=O)OCC(=O)NCCC[Te]c2ccccc2)C(=O)c2ccccc2C1=O`: the growth in [18] was -49.1% (active); in [19], 0.0697% (active); in experiment [1], -6.6% (active); in experiment [2], -7.94% (active); in experiment [3], 25%; in experiment [4], -35.6% (active). The growth in experiment [5] was 55.1%; in [6] it was 19.2%; in experiment [7], 9.54% (active); in experiment [8], -12.6% (active); in [10] it was -33.4% (active); in experiment [11], 7.58% (active). The growth was -11.8% (active) in [20]; 0.655% (active) in experiment [12]; 5.76% (active) in experiment [13]; 87.4% in [14]; -36.8% (active) in experiment [15]; -6.68% (active) in [16]. Moreover, the growth in [17] is 10.1%.
For `CC1(C)N=C(N)N=C(N)N1c1cccc(C(=O)Nc2cccc(S(=O)(=O)F)c2)c1`, the growth in [18] is 105%; in experiment [19], 104%; in experiment [1] it was 114%; in experiment [2], 88.9%; in [3], 92.2%; in [4], 84.9%. Also, the growth in experiment [5] was 93.9%; in experiment [6], 80.2%; in experiment [7], 97.3%; in [8], 99.7%; in experiment [9], 103%; in [10], 114%. Moreover, the growth in experiment [11] is 101%; in [20] it was 73.9%; in experiment [12] it was 112%; in experiment [13] it was 100%; in experiment [14], 100%; in [15] it was 117%. In addition, the growth in experiment [16] was 107%; in [17] it was 98.5%.
Regarding `C[CH2][Pb]([CH2]C)([CH2]C)[O]C(=O)c1ccc(N)cc1`, the growth in experiment [18] is 89.3%; in [1], 68%; in experiment [2] it was 40.3%; in experiment [3], 34.2%; in experiment [4], 91.2%; in experiment [6], 47.2%. Further, the growth is 68.5% in experiment [8]; 58.8% in [9]; 39.3% in experiment [10]; 77.2% in experiment [11]; 60.3% in experiment [20]; 60.5% in experiment [12]. In addition, the growth in experiment [13] is 82.1%; in experiment [14], 57%; in experiment [15] it was 76.4%; in experiment [16], 56.9%; in experiment [17], 67.5%.
For the molecule `[O]=[Sn]([CH]1CCCCC1)[CH]1CCCCC1`, the growth in experiment [18] is -91.8% (active); in experiment [19] it was -83.3% (active); in experiment [1], -98% (active); in [2], -72.2% (active); in experiment [3], -99% (active); in experiment [4], -85.6% (active). For the same molecule, the growth in experiment [5] was -88.3% (active); in experiment [6], -99.9% (active); in experiment [7] it was -84.4% (active); in experiment [8] it was -89.6% (active); in [9], -94.8% (active); in experiment [10] it was -63.2% (active). Moreover, the growth in [11] was -80.5% (active); in experiment [20] it was -98% (active); in experiment [12], 6.59% (active); in [13], -66.2% (active); in experiment [14], -98.7% (active); in experiment [15] it was -98.2% (active). In addition, the growth is -99.3% (active) in experiment [16] and -98.6% (active) in experiment [17].
In the case of `O=[N+]([O-])c1cccc([As]=[As]c2cccc([N+](=O)[O-])c2)c1` (configuration not stated), the growth was -95.1% (active) in [18]; -75.2% (active) in experiment [19]; -100% (active) in experiment [1]; -89.1% (active) in experiment [2]; -96.1% (active) in experiment [3]; -94.4% (active) in experiment [5]. The growth was -100% (active) in experiment [6]; -98.6% (active) in experiment [7]; -55.4% (active) in experiment [8]; -98.4% (active) in [9]; -91.4% (active) in [10]; -96% (active) in experiment [11]. Further, the growth is -98.8% (active) in experiment [20]; -37.4% (active) in [12]; -70% (active) in experiment [13]; -99.2% (active) in [14]; -100% (active) in experiment [15]; -97.7% (active) in experiment [16]. Further, the growth in [17] was -90.6% (active).
Turning to `[Br][Pb]([c]1ccccc1)([c]1ccccc1)[c]1ccccc1`, the growth in [18] was -97.7% (active); in experiment [19], -99.2% (active); in experiment [1] it was -97.5% (active); in [3], -83.2% (active); in experiment [5], -99% (active); in experiment [6], -100% (active). In addition, the growth in experiment [7] was -93% (active); in [8], -100% (active); in [9] it was -100% (active); in [10], -96.6% (active); in experiment [11] it was -83.7% (active); in experiment [20], -100% (active). Moreover, the growth was -24.4% (active) in [12]; -100% (active) in experiment [13]; -100% (active) in experiment [14]; -100% (active) in experiment [15]; -94.6% (active) in experiment [17].
Take `COP(=S)(OC)Oc1ccc(SC)c(C)c1`: the growth was 95.4% in experiment [18]; 111% in [1]; 105% in [2]; 107% in experiment [3]; 91.5% in [4]; 89.6% in [6]. The growth was 109% in experiment [7]; 93.3% in [8]; 115% in experiment [9]; 103% in experiment [10]; 100% in experiment [11]; 94.3% in [20]. The values for the growth in experiment [15], in [16] and in experiment [17] were 100%, 83.9% and 104%, respectively.
